The list is not random: actives were taken first. Their share in the collection is about 2%.
S1P4 antagonist: human S1P4 receptor antagonism | O95977 | S1P4-expressing cells, antagonist mode, reporter read-out | inhibition, % at 4.98 µM | actives 0.26% (n = 220,000) | AID 1510; in the data active = inhibition above about 29%
EP2 antag: blocks the human prostaglandin E2 receptor EP2; C6 glioma cells expressing human EP2, cAMP TR-FRET; cells stimulated with saturating PGE2; inhibition, % at 25 µM; actives 0.52% (n = 260,000);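 active = percent inhibition above 40 after rounding to a whole number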;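 note: rat C6 glioma host cells with rolipram phosphodiesterase inhibitor present; the protocol text gives 20 µM as final concentration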
Target sequence (P43116 whole entry, looked up): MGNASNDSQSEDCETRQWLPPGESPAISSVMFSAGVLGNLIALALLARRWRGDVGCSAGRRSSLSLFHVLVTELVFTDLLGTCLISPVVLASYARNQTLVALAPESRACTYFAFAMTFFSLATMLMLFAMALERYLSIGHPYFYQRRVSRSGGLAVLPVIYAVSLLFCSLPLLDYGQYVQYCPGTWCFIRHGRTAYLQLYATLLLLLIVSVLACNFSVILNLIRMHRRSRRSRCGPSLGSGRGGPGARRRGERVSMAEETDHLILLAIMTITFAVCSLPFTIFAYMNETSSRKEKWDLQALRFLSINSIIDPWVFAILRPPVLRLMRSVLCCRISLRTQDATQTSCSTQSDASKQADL
S1P4 agonist: activates the human S1P4 receptor; S1P4-expressing cell line, agonist reporter assay; O95977; actives 0.35% (n = 220,000); activation, % at 4.98 µM; in the data active = activation above about 11%
EP2 mod: EP2 receptor (human) modulation. actives 0.83% (n = 260,000). induction, % at 25 µM. AID 940. EP2-expressing cells, cAMP HTRF FRET, PGE2 co-stimulation. P43116;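 active = compounds whose cAMP rise, as percent of the full-agonist control response, exceeds 60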;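 note: rat C6 glioma line stably carrying human EP2 under a CMV promoter; the protocol text gives 20 µM as final concentration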
S1P3 antag: antagonists of human S1P3 receptor; Q99500; CHO S1P3 NFAT-BLA reporter, FRET fluorescence, antagonist mode; inhibition, % at 4.98 µM; actives 0.27% (n = 170,000); AID 485;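 active = inhibition above the plate cutoff, the mean inhibition of test wells on that plate plus 3 SD, cut at about 28% in these data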;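 note: cells challenged with S1P at its EC80 of 0.8 µM; blue over green emission ratio from cleaved BLA substrate after 4 h stimulation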
Large screens that a line does not name were inactive; ! = not active in a repeat.

CCOc1ccc(C(C(=O)NC2CCCC2)N(C(=O)c2ccco2)c2ccc3c(c2)OCCO3)cc1 (centres undefined)	none (no result: S1P4 antagonist, S1P4 agonist, S1P3 antag)
CC(C)=CCc1c2c(c3occ(-c4ccc(O)c(O)c4)c(=O)c3c1O)C=CC(C)(C)O2	EP2 antag 41! (no result: S1P4 antagonist, S1P4 agonist, S1P3 antag)
Cc1ccc(OCC(=O)Nc2ccccc2N2CCN(C(=O)C(C)C)CC2)cc1C	none (no result: S1P4 antagonist, S1P4 agonist, S1P3 antag)
CCc1cc(N2CCC(O)CC2)n2nc3nc(C)cc(C)c3c2n1	none (no result: S1P4 antagonist, EP2 antag, S1P4 agonist, S1P3 antag)
Cc1cccc2cc(C#N)c(N3CCCCC3)nc12	EP2 mod 74 (no result: S1P4 antagonist, S1P4 agonist, S1P3 antag)
COc1ccc(CNc2ncnc3c2[nH]c2cc(OC)c(OC)cc23)cc1	EP2 antag 54
CCOC(=O)C(C)n1ncc2c3sc(C)cc3n(Cc3ccc(F)cc3)c2c1=O (centres undefined)	EP2 mod 65 (no result: S1P4 antagonist, EP2 antag, S1P4 agonist, S1P3 antag)
CC[C@@H](Cn1ncc2ccccc2c1=O)NC(=O)C1(c2ccc(OC)cc2)CC1	none (no result: S1P4 antagonist, S1P4 agonist, S1P3 antag)
COc1cccc2c1oc(=O)c1c(NC(C)=O)nc3c(c12)CCCCC3	none (no result: S1P4 antagonist, S1P4 agonist, S1P3 antag)
CSc1nc(=S)c2[nH]c(=S)[nH]c2[nH]1	EP2 antag 45
O=C1CCCc2ccccc2N1Cc1ccccc1Cl	none (no result: S1P3 antag)
COc1ccc2[nH]c(=O)c(CN(C(=S)NC(C)c3ccccc3)C3CCCC3)cc2c1 (centres undefined)	EP2 antag 45 (no result: S1P4 antagonist, S1P4 agonist, S1P3 antag)
COP(=O)(OC)c1nc(-c2cccc3ccccc23)oc1NCCc1ccccc1	none
CC(=O)[C@@]1(N=Nc2ccc(S(N)(=O)=O)cc2)CCOC1=O	EP2 antag 116 (no result: S1P4 antagonist, S1P4 agonist, S1P3 antag)
CN(C(=O)Cn1nc(-c2cccnc2)oc1=O)C1CCCCC1	none (no result: S1P4 antagonist, EP2 antag, S1P4 agonist, S1P3 antag)
CCSc1nc2ccccc2c(=O)n1C1CCOC(C)(C)C1 (centres undefined)	EP2 mod 61
CCOc1ccc2[nH]c(=O)c(CN(CC3CCCO3)C(=S)NC3CCCCC3)cc2c1 (centres undefined)	EP2 mod 70 (no result: S1P4 antagonist, S1P4 agonist, S1P3 antag)
COc1cc(NC(=O)CN2C(=O)CN(C)C2=O)c(C)cc1[N+](=O)[O-]	none
COC(=O)c1sc(NC(=O)COc2cccc(C)c2)c(C#N)c1C	none (no result: S1P4 antagonist, S1P4 agonist, S1P3 antag)
CC(C)N(C(=O)N1CCC2(CC1)CC(=O)c1cc(F)ccc1O2)C(C)C	none (no result: S1P4 antagonist, EP2 antag, S1P4 agonist, S1P3 antag)
Cc1ccc2cc(C#N)c(SCC(=O)N3CCC(C)CC3)nc2c1C	none (no result: S1P4 antagonist, S1P4 agonist, S1P3 antag)
C=CCSc1nc2ccccc2c(=O)n1C1CCOC(C)(C)C1 (centres undefined)	EP2 mod 76
CCOC(=O)C1=C(C)N(C)C(c2ccccc2)(C(F)(F)F)NC1=O (centres undefined)	EP2 antag 43 (no result: S1P4 antagonist, S1P4 agonist, S1P3 antag)
Cc1ccc(/C=N/Nc2cc(C)nc(N3CCOCC3)n2)cc1	none
COCCn1c(SCCOc2ccccc2)nc2ccccc2c1=O	EP2 mod 64
O=C(O)CC[P+](c1ccccc1)(c1ccccc1)c1ccccc1	EP2 antag 47 (no result: S1P4 antagonist, S1P4 agonist, S1P3 antag)
CCOC(=O)c1ccccc1NC(=O)CSc1nnnn1C1CCCCC1	EP2 mod 64!
CCn1c(SCC(=O)Nc2ccccc2Br)nnc1-c1ccccc1OC	none (no result: S1P4 antagonist, S1P4 agonist, S1P3 antag)
COC(=O)/C(=C/c1c[nH]c2ccccc12)[N+](=O)[O-]	EP2 antag 141 (no result: S1P3 antag)
CC1CCN(CC(=O)NC2CCN(C(C)c3ccccc3)CC2)CC1 (centres undefined)	none (no result: S1P4 antagonist, EP2 antag, S1P4 agonist, S1P3 antag)
CCOCCn1c(SCc2ccccc2)nc2c1c(=O)[nH]c(=O)n2C	none (no result: S1P4 antagonist, S1P4 agonist)
O=C(Cn1cncn1)N/N=C/c1ccc(Cl)cc1	none
CCCCC(=O)Nc1nnn(CCC)n1	none
COc1ccc(CC(=O)Nc2nnc(Cc3ccc(OC)c(OC)c3)s2)cc1OC	none (no result: S1P4 antagonist, S1P4 agonist, S1P3 antag)
Cc1ccc2[nH]c(O)c(N=NC(N)=S)c2c1	none
COc1ccc2[nH]c(=O)c(CN(CC3CCCO3)C(=O)Nc3ccc(F)cc3)cc2c1 (centres undefined)	EP2 antag 41
Cc1nn(C)cc1S(=O)(=O)N1Cc2ccccc2CC1C(N)=O (centres undefined)	none (no result: S1P4 antagonist, S1P4 agonist, S1P3 antag)
COc1ccc(CNc2ncnc3c2[nH]c2ccccc23)cc1	EP2 antag 60
O=c1sc2ccccc2n1CCc1ccccc1	none (no result: S1P4 antagonist, S1P4 agonist, S1P3 antag)
COc1ccc(N(C(=O)c2ccco2)C(C(=O)NC2CCCCC2)c2ccccc2)cc1 (centres undefined)	EP2 mod 62! (no result: S1P3 antag)
Cc1cccc2cc(C#N)c(N3CCC(C)CC3)nc12	EP2 mod 77 (no result: S1P4 antagonist, S1P4 agonist, S1P3 antag)
Cn1c(Cn2c(=O)sc3ccccc32)nnc1SCC(=O)Nc1ccccc1F	S1P3 antag 99
O=[N+]([O-])c1cc(S(=O)(=O)NCCN2CCOCC2)ccc1Sc1nnnn1-c1ccccc1	none
Cn1c(=O)c2c(nc(NCCNc3nc4c(c(=O)n(C)c(=O)n4C)n3C)n2C)n(C)c1=O	EP2 antag 45 (no result: S1P4 antagonist, S1P4 agonist, S1P3 antag)
NS(=O)(=O)C1=C(Cl)CC2=NC(CCC(=O)O)=NS(=O)(O)=C2C1	EP2 antag 45 (no result: S1P4 antagonist, S1P4 agonist, S1P3 antag)
N=c1sc2ccccc2n1CCS (tested in a mixture with another compound)	EP2 antag 57 (no result: S1P4 antagonist, S1P4 agonist, S1P3 antag)

Screens as filed in PubChem BioAssay.
